For assay [1], the system named is Zika virus NS2B-NS3 protease. Description: Primary screen GU AMC qHTS for Zika virus inhibitors (AID 1347154).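 Also: 0% = no-inhibitor control and -100% = no-enzyme control; nearly all actives have a fitted effect of over 70% in size.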 In a few lines:
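Unlinked Zika NS2B hydrophilic domain/NS3 protease domain noncovalent complex (25 nM final) in 10 mM Tris-HCl pH 8.0, 0.01% Tween 20, with AMC peptide substrate. Fluorescence (ex 340, em 450 nm) change over 15 min, room temperature; percent inhibition fitted to 4-parameter Hill equation.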

Assay [2] is described as follows: Primary qHTS for small molecule stabilizers of the endoplasmic reticulum resident proteome: Secreted ER Calcium Modulated Protein (SERCaMP) assay (AID 1508630). Also: % is scaled to controls: 0 for no effect and ±100 for the full control effect. In a few lines:
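GLuc-SERCaMP-expressing SH-SY5Y cells, pretreated 16 h with compound, are challenged with thapsigargin to empty ER calcium stores; after 4 h, coelenterazine is added directly to the medium and luminescence is imaged.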

Results filed as inconclusive are left out. Values without a mark were called inactive. Calls of active or inactive are those of the source. Calls follow the shape of the dose curve; as a rule, active = well fitted curve in the direction sought with a large enough effect; inconclusive = small, poorly fitted or top-dose-only effect, or another doubt; inactive = no such curve, though single readings can be large; an effect the other way counts as inactive or inconclusive. Where a SMILES comes first, the peptide text is derived from it. The star is where a group is joined. Cbz = O=C(OCc1ccccc1)*; Boc = CC(C)(C)OC(=O)*; CH2F = FC*

With `CN(C)C(=O)n1nnnc1Cc1ccc(-c2ccccc2)cc1`, the Potency result in assay [1] and in assay [2] was “inactive” each time.
`COc1c(O)cc2oc(-c3ccc(O)cc3)cc(=O)c2c1O`: the Potency entry in assay [1] and in assay [2] was “inactive” throughout.
With `CCCCC/C=C\CC1OC1CCCCCCCC(=O)O` (stereo not drawn), the activity change, negative = inhibition is 6.59% [at 0.59 µM] in assay [1] and -29.7% [at 0.478 µM] in assay [2].
Consider `CC(C)C(NS(=O)(=O)c1ccc(-c2ccc(Br)cc2)cc1)C(=O)O` (stereo not drawn), for which the Potency result in assay [1] and in assay [2] was “inactive” each time.
On to `CC(=O)N(O)[C@@H]1c2cc(C#N)ccc2OC(C)(C)[C@H]1O`, for which the Potency result in assay [1] and in assay [2] was “inactive” throughout.
As to `CC(N)(COP(=O)(O)O)C(=O)O` (stereo not drawn), the Potency entry in assay [1] and in assay [2] was “inactive” in each case.
`CNC(=S)NCCCCc1cnc[nH]1`: the Potency result in assay [1] and in assay [2] was “inactive” each time.
Turning to `N[C@H](CS)C(=O)O`, the Potency result in assay [1] and in assay [2] was “inactive” in each case.
As to `O=[N+]([O-])c1ccc(CSc2ncnc3c2ncn3C2OC(CO)C(O)C2O)cc1` (stereo not drawn), the Potency entry in assay [1] and in assay [2] was “inactive” throughout.
For the compound `C1CCC(NC(=NC2C3CC4CC(C3)CC2C4)N2CCOCC2)CC1` (stereo not drawn), the Potency result in assay [1] and in assay [2] was “inactive” each time.
For `CCCC(=O)NCCc1c(I)[nH]c2ccc(OC)cc12`, the Potency entry in assay [1] and in assay [2] was “inactive” each time.
On to `CC(C)=CCN1CCC2(CCc3ccccc32)CC1`, for which the Potency entry in assay [1] and in assay [2] was “inactive” each time.
Consider `Cn1cnc2c(ncn2[C@@H]2O[C@H](CO)[C@@H](O)[C@H]2O)c1=N`, for which the Potency entry in assay [1] and in assay [2] was “inactive” throughout.
In the case of `CC(C)[C@H](NC(=O)CNC(=O)OC(C)(C)C)C(=O)N[C@H](C=O)C(C)C` (Boc-Gly-Val-Val-aldehyde), the Potency entry in assay [1] and in assay [2] was “inactive” throughout.
`COC(=O)c1csc(C(=O)c2c[nH]c3ccccc23)n1`: the Potency result in assay [1] and in assay [2] was “inactive” throughout.
On to `Nc1ncc2[nH]cnc2n1`, for which the Potency result in assay [1] and in assay [2] was “inactive” each time.
With `Cc1nc(N=Nc2cc([N+](=O)[O-])ccc2Cl)c(COP(=O)(O)O)c(C=O)c1O`, the Potency result in assay [1] and in assay [2] was “inactive” throughout.
Consider `CC1=C(C(=O)OC(C)C)[C@@H](c2cccc3nonc23)C([N+](=O)[O-])=C(C)N1`, for which the Potency entry in assay [1] and in assay [2] was “inactive” in each case.
In the case of `CC1=C(/C=C/C(C)=C/C=C/C(C)=C\CO)C(C)(C)CCC1`, the Potency entry in assay [1] and in assay [2] was “inactive” each time.
As to `CCCCCCCCCCCCCCCCOC[C@H](COP(=O)([O-])OCC[N+](C)(C)C)OC(=O)NC`, the activity change, negative = inhibition was 0.721% [at 6.83 µM] in assay [1] and 5.26% [at 3.88 µM] in assay [2].
For the compound `C[C@H](N)CCCP(=O)(O)O`, the Potency entry in assay [1] and in assay [2] was “inactive” throughout.
With `O=C(Nc1ccccc1)C12CC1/C(=N\O)c1ccccc1O2` (stereo not drawn), the Potency entry in assay [1] and in assay [2] was “inactive” each time.
As for `NC(CC(=O)Nc1ccc(Oc2cc(F)c(F)cc2Br)cc1)C(=O)O` (stereo not drawn), the Potency result in assay [1] and in assay [2] was “inactive” throughout.
For the compound `COc1ccc2[nH]cc(CCO)c2c1`, the Potency result in assay [1] and in assay [2] was “inactive” in each case.
Consider `Nc1ncnc2c1ncn2[C@H]1O[C@@H](CSCC[C@@H](N)C(=O)O)[C@H](O)[C@@H]1O`, for which the Potency entry in assay [1] and in assay [2] was “inactive” each time.
Take `O=C(O)[C@H]1CCCN1`: the Potency result in assay [1] and in assay [2] was “inactive” in each case.
With `Oc1ccc(-c2c(-c3ccccc3)nn3c(C(F)(F)F)cc(C(F)(F)F)nc23)cc1`, the Potency result in assay [1] and in assay [2] was “inactive” throughout.
As to `C[N+]1(Cc2ccccc2)CCC(C(=O)OCC2CCCC2)CC1` (stereo not drawn), the Potency result in assay [1] and in assay [2] was “inactive” in each case.
In the case of `CCCCC/C=C\C/C=C\CCCCCCCCCC(=O)O`, the activity change, negative = inhibition in assay [1] was -1.98% [at 6.83 µM]; in assay [2], -7.65% [at 3.88 µM].
As to `CCCCC/C=C/C=C1/C(=O)C=C[C@@H]1C/C=C\CCCC(=O)O`, the activity change, negative = inhibition in assay [1] is 2.18% [at 6.83 µM]; in assay [2] it was -9.18% [at 3.88 µM].
As to `CCCCCCCCCCCCC/C=C/[C@@H](O)[C@H](CO)NC(=O)CCCCCCCCCCCCCCC`, the activity change, negative = inhibition in assay [1] was 22% [at 6.83 µM]; in assay [2] it was -18.7% [at 3.88 µM].
In the case of `NCCC(=O)c1ccccc1N`, the Potency entry in assay [1] and in assay [2] was “inactive” in each case.
With `OC[C@H]1O[C@@H](n2cnc3c(NC4CCCC4)nc(Cl)nc32)[C@H](O)[C@@H]1O`, the Potency entry in assay [1] and in assay [2] was “inactive” each time.
Consider `COC(=O)C[C@H](NC(=O)[C@H](C)NC(=O)[C@@H](NC(=O)OCc1ccccc1)C(C)C)C(=O)CF` (Cbz-Val-Ala-Asp(OMe)-CH2F), for which the Potency entry in assay [1] and in assay [2] was “inactive” throughout.

The values above are taken from PubChem BioAssay (NCATS).
